# The source made the active and inactive calls.
# Key:
# Albumin (Bos taurus) = Albumin (Bos taurus) (UniProt P02769); test: compounds binding labelled BSA control protein – biochemical, small-molecule microarray, Alexa647 label, 635/667 nm fluorescence, artefact control for SMM control protein annotation, profiling panel (AID 1118); conditions: BSA-A647 binding, fluorescence 635 nm, higher = more signal;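 further: score merges 667 nm emission intensity and signal-to-noise per printed compound spot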
# [1] = probe aXIP binding to arrayed compounds – biochemical, NeuroSMM set, 635/667 nm fluorescence, primary screen (AID 1119); conditions: small-molecule microarray, higher = more signal, called active from +8 up or from −8 down;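 further: probe is the protein aXip251-270 applied at 1 µg/mL to compound-printed slides; binding of probe to printed compounds measured as 667 nm fluorescence plus signal to noise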
# [2] = probe aNOTCH3 binding on compound microarray – biochemical, small-molecule microarray, 635/667 nm fluorescence, primary screen (AID 1120); conditions: higher = more signal;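 further: probe is a biotin-tagged antibody raised against NOTCH3 rather than NOTCH3 protein; score merges spot fluorescence near 667 nm with spot signal to noise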
# [3] = probe aNOTCH2 binding on compound microarray – biochemical, small-molecule microarray, 635/667 nm fluorescence, primary screen (AID 1121); conditions: higher = more signal;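 further: score merges feature fluorescence read at 667 nm with its signal to noise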
# [4] = target: Carbonic anhydrase 2 (Homo sapiens) (UniProt P00918); test: compounds binding carbonic anhydrase 2 – biochemical, small-molecule microarray, Alexa647-labelled CAII, profiling panel (AID 1122); conditions: CAII-A647 binding fluorescence, higher = more signal
# [5] = COS7 lysate on small-molecule microarray, probe aHis, 635 nm (AID 1123); conditions: COS7 cell lysate, fluorescence, higher = more signal;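 further: z-score combines 667nm fluorescence intensity with signal-to-noise per printed compound spot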
# [6] = probe aLAP1 signal on lysate-treated microarray – cell lysate, small-molecule microarray, COS7 lysate, primary screen (AID 1124); conditions: probe aLAP1, fluorescence, higher = more signal;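 further: lysate comes from COS7 cells expressing LAP1 and is applied at 0.3 µg/mL; score merges spot fluorescence near 667 nm with signal-to-noise over triplicate slides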
# Sam68 (KHDRBS1) = test: compounds binding KHDRBS1 protein – biochemical, small-molecule microarray, 635 nm fluorescence, primary screen (AID 1125); conditions: higher = more signal;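 further: score merges 667 nm channel intensity with signal to noise over triplicate slides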
# [7] = tested on: Chordin-like protein 2 (CHRDL2); test: compounds binding chordin-like 2 – biochemical, small-molecule microarray, 635 nm fluorescence, primary screen (AID 1126); conditions: fluorescence 635 nm, higher = more signal;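 further: printed compound slides probed with Chrdl2 protein at 4 µg/mL for 1 h at 4 C; score merges 667 nm emission intensity with signal to noise over three replicate slides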
# [8] = target: Concanavalin-A (Canavalia ensiformis) (UniProt P02866); test: compounds binding concanavalin A lectin – biochemical, small-molecule microarray, Alexa647 label, 635 nm, artefact control for SMM control protein annotation, primary screen (AID 1127); conditions: ConA-A647 binding fluorescence, higher = more signal;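 further: z combines 667 nm emission intensity with signal-to-noise across three replicate slides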
# [9] = compounds binding Alexa647 anti-His antibody – biochemical, small-molecule microarray, 635 nm fluorescence, artefact control for SMM control protein annotation, primary screen (AID 1128); conditions: higher = more signal;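 further: score merges feature fluorescence with signal-to-noise for each printed compound spot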
# [10] = tested on: Human papillomavirus type 1a E7 protein (residues 1-88); test: HPV1a E7 small-molecule binders, primary screen, biochemical, small-molecule microarray, residues 1-88, 635 nm (AID 1129); conditions: small-molecule microarray binding, fluorescence 635 nm; higher = more signal
# [11] = target: Focal adhesion kinase 1 (Homo sapiens) (UniProt Q05397); test: PTK2 protein binding on printed compound slides – biochemical, small-molecule microarray, 635/667 nm fluorescence, BSA, DTT, primary screen (AID 1130); conditions: 635 nm fluorescence, higher = more signal;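 further: composite of spot emission at 667 nm and signal to noise over triplicate slides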
# [12] = tested on: Fibrinogen (Alexa647-labelled); test: Alexa647-fibrinogen binding to printed small molecules – biochemical, small-molecule microarray, 635/667 nm fluorescence, artefact control for SMM control-protein annotation, profiling panel (AID 1131); conditions: fibrinogen-A647 binding fluorescence, higher = more signal;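 further: z-score merges 667 nm fluorescence with per-spot signal-to-noise over triplicate slides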
# [13] = target: Follistatin (Homo sapiens) (UniProt P19883); test: FST protein binding to printed compounds – biochemical, small-molecule microarray, 635/667 nm fluorescence, primary screen (AID 1132); conditions: 635 nm fluorescence, higher = more signal
# [14] = target: Fibroblast growth factor 2 (Homo sapiens) (UniProt P09038); test: basic fibroblast growth factor binding to printed compounds – biochemical, small-molecule microarray, 635/667 nm fluorescence, primary screen (AID 1133); conditions: FGF2, fluorescence 635/667, higher = more signal
# [15] = JC-1 mitochondrial potential readout, lung cancer cells – cell-based, A549, JC-1 fluorescence, basal, 24 h, 100 nL, profiling panel (AID 1138); conditions: higher = more signal;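 further: A549 lung adenocarcinoma cells under basal conditions with no added stimulus; test concentration not given here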
# Lefty1 = Lefty1 protein binding to printed compounds – biochemical, small-molecule microarray, 635/667 nm fluorescence, primary screen (AID 1139); conditions: fluorescence 635/667, higher = more signal
# [16] = tested on: wheat germ agglutinin (Triticum aestivum), Alexa647-labelled; test: Alexa647-WGA lectin binding to printed small molecules – biochemical, small-molecule microarray, 635/667 nm fluorescence, artefact control for SMM control-protein annotation, profiling panel (AID 1140); conditions: WGA-A647 binding, 635 nm fluorescence, higher = more signal;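 further: score merges 667 nm feature emission with signal to noise over triplicate slides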
# [17] = target: Luciferin 4-monooxygenase (Photinus pyralis) (UniProt P08659); test: inhibition of purified Photinus pyralis luciferase – biochemical, luminescence, purified enzyme, 2006 set, primary screen (AID 1141); conditions: purified firefly luciferase, SteadyGlo luminescence, 30 min; higher = more signal, called active from +8 up or from −8 down;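 further: cell-free assay with purified firefly luciferase at 100 ng per well in PBS; test concentration not given here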
# Chain of Luciferin 4-monooxygenase (Photinus pyralis) (P08659 whole entry, looked up): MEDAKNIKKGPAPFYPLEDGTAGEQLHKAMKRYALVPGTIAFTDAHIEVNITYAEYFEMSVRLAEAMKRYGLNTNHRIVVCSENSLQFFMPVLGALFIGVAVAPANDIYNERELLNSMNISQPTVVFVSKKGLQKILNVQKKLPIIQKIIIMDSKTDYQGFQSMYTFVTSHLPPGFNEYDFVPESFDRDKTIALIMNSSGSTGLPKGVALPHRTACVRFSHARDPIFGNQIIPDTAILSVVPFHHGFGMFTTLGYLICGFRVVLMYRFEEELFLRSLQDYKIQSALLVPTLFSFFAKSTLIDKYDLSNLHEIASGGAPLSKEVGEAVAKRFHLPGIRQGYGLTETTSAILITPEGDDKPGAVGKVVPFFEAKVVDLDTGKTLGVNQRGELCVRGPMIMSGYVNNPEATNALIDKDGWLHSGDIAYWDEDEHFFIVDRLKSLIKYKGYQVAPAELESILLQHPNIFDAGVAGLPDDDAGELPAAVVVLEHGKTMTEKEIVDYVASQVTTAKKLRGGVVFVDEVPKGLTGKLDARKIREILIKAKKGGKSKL
# Chain of Concanavalin-A (Canavalia ensiformis) (P02866 whole entry, looked up): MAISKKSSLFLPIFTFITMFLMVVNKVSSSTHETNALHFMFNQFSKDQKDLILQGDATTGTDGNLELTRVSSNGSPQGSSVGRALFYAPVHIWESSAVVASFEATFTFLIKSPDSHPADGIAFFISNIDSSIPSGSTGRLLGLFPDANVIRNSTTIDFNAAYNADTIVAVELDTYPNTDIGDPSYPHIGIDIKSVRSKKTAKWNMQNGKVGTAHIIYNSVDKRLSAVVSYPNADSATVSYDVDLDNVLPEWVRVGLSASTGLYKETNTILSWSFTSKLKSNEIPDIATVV
# Chain of Focal adhesion kinase 1 (Homo sapiens) (Q05397 whole entry, looked up): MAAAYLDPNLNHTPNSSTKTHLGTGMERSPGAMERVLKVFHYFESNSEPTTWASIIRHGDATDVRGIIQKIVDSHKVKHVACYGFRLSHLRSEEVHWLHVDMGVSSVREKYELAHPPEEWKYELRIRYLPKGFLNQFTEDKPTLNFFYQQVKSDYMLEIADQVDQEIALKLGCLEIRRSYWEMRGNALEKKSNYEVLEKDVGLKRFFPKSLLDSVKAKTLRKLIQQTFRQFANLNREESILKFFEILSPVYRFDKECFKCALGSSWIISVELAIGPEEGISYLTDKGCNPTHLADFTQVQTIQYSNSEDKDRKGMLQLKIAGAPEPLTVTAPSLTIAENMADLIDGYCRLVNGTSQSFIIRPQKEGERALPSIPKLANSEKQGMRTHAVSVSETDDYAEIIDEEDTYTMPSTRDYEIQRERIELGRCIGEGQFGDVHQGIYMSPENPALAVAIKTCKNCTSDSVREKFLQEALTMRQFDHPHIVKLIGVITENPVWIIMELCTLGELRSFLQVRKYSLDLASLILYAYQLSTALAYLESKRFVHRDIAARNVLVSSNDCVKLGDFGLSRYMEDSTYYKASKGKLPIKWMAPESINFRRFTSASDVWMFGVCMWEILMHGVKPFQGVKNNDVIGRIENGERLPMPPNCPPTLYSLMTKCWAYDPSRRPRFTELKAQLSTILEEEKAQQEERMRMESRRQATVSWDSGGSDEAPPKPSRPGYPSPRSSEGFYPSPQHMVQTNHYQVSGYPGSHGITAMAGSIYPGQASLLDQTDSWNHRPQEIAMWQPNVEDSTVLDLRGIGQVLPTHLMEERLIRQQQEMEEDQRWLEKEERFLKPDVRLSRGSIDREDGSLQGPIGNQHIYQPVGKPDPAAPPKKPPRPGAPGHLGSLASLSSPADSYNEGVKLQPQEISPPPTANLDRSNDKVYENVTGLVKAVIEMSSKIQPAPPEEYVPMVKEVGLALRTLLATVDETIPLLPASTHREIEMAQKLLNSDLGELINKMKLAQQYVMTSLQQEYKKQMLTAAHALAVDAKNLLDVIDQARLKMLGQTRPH
# Chain of Albumin (Bos taurus) (P02769 whole entry, looked up): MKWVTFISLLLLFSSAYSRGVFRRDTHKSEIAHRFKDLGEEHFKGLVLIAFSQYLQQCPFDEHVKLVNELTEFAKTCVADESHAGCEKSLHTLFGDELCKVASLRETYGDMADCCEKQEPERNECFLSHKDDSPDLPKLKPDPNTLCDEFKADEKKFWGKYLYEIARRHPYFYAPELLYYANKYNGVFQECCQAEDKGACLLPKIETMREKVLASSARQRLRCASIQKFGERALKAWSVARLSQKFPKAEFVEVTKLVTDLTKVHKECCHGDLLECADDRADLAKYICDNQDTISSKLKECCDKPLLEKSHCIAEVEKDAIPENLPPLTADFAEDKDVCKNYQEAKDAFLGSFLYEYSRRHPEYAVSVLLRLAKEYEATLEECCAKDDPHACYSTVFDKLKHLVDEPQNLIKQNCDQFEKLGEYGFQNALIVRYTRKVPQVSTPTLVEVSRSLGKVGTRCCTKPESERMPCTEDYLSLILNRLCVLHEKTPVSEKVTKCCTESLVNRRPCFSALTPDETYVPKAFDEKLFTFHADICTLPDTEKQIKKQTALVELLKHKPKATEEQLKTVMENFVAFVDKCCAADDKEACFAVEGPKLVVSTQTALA
# Chain of Fibroblast growth factor 2 (Homo sapiens) (P09038 whole entry, looked up): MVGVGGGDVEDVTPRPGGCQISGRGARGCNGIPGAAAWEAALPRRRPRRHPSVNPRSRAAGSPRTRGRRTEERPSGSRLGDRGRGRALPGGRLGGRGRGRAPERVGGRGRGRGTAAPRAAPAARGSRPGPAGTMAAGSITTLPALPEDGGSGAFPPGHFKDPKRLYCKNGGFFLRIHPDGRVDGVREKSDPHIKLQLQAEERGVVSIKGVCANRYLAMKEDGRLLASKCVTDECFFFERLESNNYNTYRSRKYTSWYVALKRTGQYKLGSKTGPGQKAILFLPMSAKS
# Chain of Follistatin (Homo sapiens) (P19883 whole entry, looked up): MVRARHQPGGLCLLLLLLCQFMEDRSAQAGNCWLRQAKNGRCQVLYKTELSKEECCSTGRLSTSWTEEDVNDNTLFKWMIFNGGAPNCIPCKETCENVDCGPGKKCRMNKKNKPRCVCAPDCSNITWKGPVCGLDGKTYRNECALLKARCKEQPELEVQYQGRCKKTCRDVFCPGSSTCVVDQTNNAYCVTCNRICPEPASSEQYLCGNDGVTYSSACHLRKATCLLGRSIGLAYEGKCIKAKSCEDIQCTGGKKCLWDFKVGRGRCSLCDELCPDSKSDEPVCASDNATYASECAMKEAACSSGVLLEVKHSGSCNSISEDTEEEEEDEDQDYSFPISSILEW
Structure (SMILES),composite z-score (Albumin (Bos taurus)),composite Z-score [1],composite z-score [2],composite z-score [3],composite z-score [4],composite z-score [5],composite z-score [6],composite z-score (Sam68 (KHDRBS1)),composite z-score [7],composite z-score [8],composite z-score [9],composite z-score [10],composite z-score [11],composite z-score [12],composite z-score [13],composite z-score [14],z-score [15],composite z-score (Lefty1),composite z-score [16],z-score [17]
COCCOC(=O)N1C(=O)[C@@]2(c3cc(C#Cc4ccc(OC)cc4)ccc31)[C@H](C(N)=O)[C@H]1C(=O)O[C@H](c3ccccc3)[C@H](c3ccccc3)N1[C@@H]2c1ccc(O)cc1,-1.62,0.0064 (inactive),0.319,-0.0125,0.0424,-0.304,0.0413,-0.986,-1.71,-1.67,-0.994,-0.923,-0.582,-1.48,-0.694,-2.13,-0.335,-2.08,0.17,-0.245 (inactive)
O=[N+]([O-])c1ccc(C[n+]2ccc(CCCO)cc2)o1,0.766,-0.138 (inactive),0.277,0.0655,0.82,1.82,0.313,0.916,0.793,1.09,-0.0383,1.07,1.08,0.752,1.4,1.77,-0.506,0.73,0.226,-0.868 (inactive)
COC(=O)[C@@]1(Cc2ccc(OC)cc2)[C@H]2c3cc(C(=O)N(C)C)n(CCSCCO)c3C[C@H]2CN1C(=O)c1ccccc1,0.905,-0.786 (inactive),0.182,0.407,0.844,2.4,-0.0747,1.23,-0.186,1.13,0.957,1.32,1.68,0.971,0.108,-0.569,-0.399,-1.03,0.515,-0.572 (inactive)
C=C(CCCC)/C(=C/C[C@@H](OC(=O)c1ccncc1)c1ccc(CO)o1)c1cc(C(=O)OC)ccc1OC,0.662,0.421 (inactive),0.0897,-0.0349,0.709,1.46,0.924,1.3,0.422,1.15,1.94,1.23,0.129,0.889,1.16,0.622,-0.108,1.57,1.18,-3.31 (inactive)
C[C@]1(C(=O)NCC(F)(F)F)c2ccccc2C(=O)N(Cc2cc(F)cc(C(F)(F)F)c2)[C@H]1c1ccc(CO)cc1,-0.385,-0.191 (inactive),-0.198,-0.135,0.694,2.18,0.87,1.11,-0.115,0.247,-0.99,0.105,-0.0984,0.0953,1.24,0.261,-1.8,-0.273,-0.0396,0.408 (inactive)
COc1ccc([Si](C)(C)[C@H]2[C@H](CC(=O)N3CCC[C@H]3CO)O[C@@]3(C(=O)N(c4ccccc4)c4ccccc43)[C@@H]2C)cc1,0.723,-0.352 (inactive),-0.191,-0.185,0.655,-0.0779,0.0352,-0.126,0.515,0.493,0.318,0.0005,0.223,-0.445,0.813,0.441,0.16,0.992,0.0807,0.72 (inactive)
C=C(COC)/C(=C/C[C@H](OC(C)=O)c1ccccc1OCCO)c1cnc2ccccc2c1,0.185,0.115 (inactive),-0.0044,-0.14,0.648,0.649,-0.186,1.06,1,0.49,1.91,0.977,0.528,0.325,1.29,0.394,0.0177,0.814,0.666,0.0631 (inactive)
O=C1NC(=O)C2C1C=CC(C(O)c1cccs1)N2Nc1ccccn1 (stereo not given),0.426,0.32 (inactive),0.118,-0.0826,0.803,1.21,0.0919,0.248,0.129,0.766,1.23,0.532,-0.374,0.725,0.131,0.0343,0.543,0.0773,-0.0456,-1.68 (inactive)
COCCCNC(=O)[C@]1(Cc2ccccc2N=[N+]=[N-])N=C(c2ccc(OCCCO)cc2)O[C@@H]1c1ccccc1CN=[N+]=[N-],0.522,0.0955 (inactive),0.523,0.202,0.398,2.51,0.561,1.12,0.228,1.13,2.33,1.22,0.631,0.947,1.35,0.449,-0.418,0.231,1.12,-2.5 (inactive)
CC(C)N1C(=O)c2ccccc2[C@](C)(C(=O)NC2CC2)[C@@H]1c1ccc(CO)cc1,0.375,-0.116 (inactive),-0.0557,-0.171,0.665,1.41,-0.141,0.424,0.172,0.699,1.58,0.875,-0.118,0.803,1.12,0.507,0.378,0.0517,0.497,1.34 (inactive)
CCCNC(=O)[C@@]1(C)c2ccccc2C(=O)N(Cc2cc(C(F)(F)F)cc(C(F)(F)F)c2)[C@H]1c1ccc(CO)cc1,-0.549,0.147 (inactive),-0.198,-0.114,0.671,1.68,0.458,0.356,-1.08,-0.082,2.41,0.903,0.147,0.267,0.127,0.68,-0.704,-0.524,0.463,0.517 (inactive)
